In PubChem BioAssay (Tox21) one finds Potency data, which are given here for 10 compounds.

Assay [1] can be described thus: Human pregnane X receptor (PXR) small molecule agonists, qHTS cell viability counter screen (AID 1346977). Note: nearly all actives have a fitted effect of over 50% in size. Note: potency is the fitted concentration of half-maximal effect. In a few lines:
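PXR-Luc HepG2, 2,000 cells/well, 5% charcoal-stripped FBS; 5hr settle; cpd 24hr, 37C/5% CO2; CellTiter-Fluor at 23hr, read 1hr later (fluorescence).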

Assay [2] in a line: Caspase-3/7 induction in HepG2 cells by small molecules, qHTS assay (AID 1346978). Note: nearly all actives have a fitted effect of over 15% in size. Note: potency is the fitted concentration of half-maximal effect. The procedure, abridged: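 Wild-type HepG2 cells, 2,000/well, settled 5 hr at 37 C and 5% CO2, then compound-treated for 17 hr; caspase-3/7 activity read by luminescent Caspase-Glo 3/7 after 30 min at room temperature.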
Background: In qHTS, concentration-response curves come from the screen itself.

A short description of assay [3]: Caspase-3/7 induction in CHO-K1 cells by small molecules, qHTS cell viability counter screen (AID 1346979). Note: nearly all actives have a fitted effect of over 35% in size. Note: potency is the fitted concentration of half-maximal effect. In a few lines:
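Cells (CHO-K1, wild type) are plated at 1,500 per well and incubated 5hr. Test compounds in DMSO are then pinned in, followed by 16hr at 37C and 5% CO2. Viability is read by CellTiter-Fluor fluorescence after 1hr.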

Assay [4] is described as follows: Caspase-3/7 induction in CHO-K1 cells by small molecules, qHTS assay (AID 1346980). Note: nearly all actives have a fitted effect of over 15% in size. The procedure, abridged:
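Wild-type CHO-K1 cells exposed to compounds for 17hr at 37 C, 5% CO2. Caspase-3/7 activity then measured by Caspase-Glo 3/7 luminescence after 30min at room temperature.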

The nature of assay [5]: Caspase-3/7 induction in HepG2 cells by small molecules, qHTS cell viability counter screen (AID 1346981). Note: nearly all actives have a fitted effect of over 30% in size. Note: potency is the fitted concentration of half-maximal effect. In a few lines: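 Wild-type HepG2 cells, 2,000/well, settled 5 hr at 37 C, 5% CO2 before compound addition. Viability read by CellTiter-Fluor fluorescence, reagent added after 16 hr compound exposure, then 1 hr at 37C, in the same wells as the caspase read.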
Assay [6] deals with Nuclear receptor subfamily 1 group I member 2 (Homo sapiens) (UniProt O75469). Put plainly: Human pregnane X receptor (PXR) small molecule agonists, qHTS assay (AID 1346982). Note: nearly all actives have a fitted effect of over 35% in size. Note: potency is the fitted concentration of half-maximal effect. In a few lines: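 PXR-Luc HepG2 reporter cells (CYP3A4-driven luciferase) in 5% charcoal-stripped FBS medium, plated 5 h before compound addition, then treated 24 h at 37C. Luciferase read by ONE-Glo luminescence after 30 min at room temperature.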
Nuclear receptor subfamily 1 group I member 2 (Homo sapiens), sequence (O75469 whole entry, looked up): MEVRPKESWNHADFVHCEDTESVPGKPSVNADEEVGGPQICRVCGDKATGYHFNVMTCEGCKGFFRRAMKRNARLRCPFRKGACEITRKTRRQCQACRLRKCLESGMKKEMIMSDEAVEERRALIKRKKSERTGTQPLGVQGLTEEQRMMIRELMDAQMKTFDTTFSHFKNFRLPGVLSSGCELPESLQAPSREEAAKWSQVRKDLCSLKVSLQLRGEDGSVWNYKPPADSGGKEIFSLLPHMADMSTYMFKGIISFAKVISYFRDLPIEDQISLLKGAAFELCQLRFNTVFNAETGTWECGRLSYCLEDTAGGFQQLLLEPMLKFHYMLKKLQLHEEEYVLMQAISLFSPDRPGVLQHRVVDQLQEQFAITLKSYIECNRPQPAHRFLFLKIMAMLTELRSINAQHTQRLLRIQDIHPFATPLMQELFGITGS

The target in assay [7] is Acetylcholinesterase (Homo sapiens) (UniProt P22303). Put plainly: Acetylcholinesterase (AChE) small molecule antagonists: colormetric cell-based qHTS assay (AID 1347395; calls by dose curve; note: nearly all actives have a fitted effect of over 30% in size; note: potency is the fitted concentration of half-maximal effect). The procedure, abridged:
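Colorimetric read-out: DTNB detects thiocholine released when cellular AChE in SH-SY5Y cells hydrolyses acetylthiocholine. Cells attached overnight, received compound for 30 min at 37 C, then substrate mix for 90 min at 37 C.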

The target is the same in assay [8]. Kind of assay: Acetylcholinesterase (AChE) small molecule antagonists: enzyme-based qHTS assay (AID 1347397; calls by dose curve; note: nearly all actives have a fitted effect of over 55% in size). The settings on record: Potency: AChE enzyme activity inhibition. In a few lines: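 Enzyme inhibition was scored from DTNB-detected thiocholine formed by recombinant human AChE acting on acetylthiocholine. The 30 min compound preincubation and 10 min substrate reaction were both run at room temperature, with DMSO as vehicle control.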

Assay [9] shares this target. Kind of assay: Acetylcholinesterase (AChE) small molecule antagonists: fluorescence cell-based qHTS assay (AID 1347398; calls by dose curve; note: nearly all actives have a fitted effect of over 50% in size). The settings on record: Potency: AChE activity. The procedure, abridged: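 Endogenous acetylcholinesterase of SH-SY5Y neuroblastoma cells is measured in situ. After overnight attachment and 30 min compound exposure, cells receive acetylthiocholine and Thiolite Green; fluorescence is read after 40 min at room temperature.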

The target is the same in assay [10]. Put plainly: Acetylcholinesterase (AChE) small molecule antagonists: enzyme-based qHTS assay with human liver microsomes (AID 1347399; calls by dose curve; note: nearly all actives have a fitted effect of over 60% in size; note: potency is the fitted concentration of half-maximal effect). The settings on record: Potency: qHTS inhibition. The procedure, abridged: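 Recombinant human AChE (50 mU/mL in the enzyme mix) and human liver microsomes (0.25 mg/mL final) were preincubated with compound and NADPH (0.25 mg/mL final) for 30 min at 37 C. Acetylthiocholine/DTNB was then added; thiocholine was read colorimetrically after 10 min at room temperature.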

The target of assay [11] is Cytochrome P450 2D6 (Homo sapiens) (UniProt P10635). Kind of assay: Cytochrome P450 Family 2 Subfamily D Member 6 (CYP2D6) small molecule antagonists: luciferase reporter qHTS assay (AID 1671196). Note: nearly all actives have a fitted effect of over 50% in size. Note: potency is the fitted concentration of half-maximal effect. The procedure, abridged: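 Cell-free P450-Glo system: CYP2D6 with proluciferin substrate was pre-incubated with compound for 10 min, then reacted with NADPH regeneration for 1 h at room temperature. Luciferin product was detected after 20 min, and data were reported as relative luminescence units.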
Cytochrome P450 2D6 (Homo sapiens), sequence (P10635 whole entry, looked up): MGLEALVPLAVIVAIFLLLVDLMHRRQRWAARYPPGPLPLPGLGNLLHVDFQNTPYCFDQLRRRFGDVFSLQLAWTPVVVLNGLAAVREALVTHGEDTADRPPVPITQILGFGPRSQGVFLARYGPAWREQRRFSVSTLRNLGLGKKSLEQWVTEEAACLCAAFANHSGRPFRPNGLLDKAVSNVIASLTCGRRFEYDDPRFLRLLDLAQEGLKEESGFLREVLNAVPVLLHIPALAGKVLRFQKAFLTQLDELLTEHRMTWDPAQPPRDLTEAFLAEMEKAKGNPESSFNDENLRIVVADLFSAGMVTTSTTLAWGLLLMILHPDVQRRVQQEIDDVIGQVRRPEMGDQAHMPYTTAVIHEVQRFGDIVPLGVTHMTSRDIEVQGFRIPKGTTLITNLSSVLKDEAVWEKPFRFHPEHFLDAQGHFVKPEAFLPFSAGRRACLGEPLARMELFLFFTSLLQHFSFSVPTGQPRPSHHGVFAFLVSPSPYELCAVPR
(A reporter such as luciferase makes a cellular process visible.)

In assay [12] the target is Cytochrome P450 2C19 (Homo sapiens) (UniProt P33261). Put plainly: Cytochrome P450 Family 2 Subfamily C Member 19 (CYP2C19) small molecule antagonists: luciferase reporter qHTS assay (AID 1671197). Note: nearly all actives have a fitted effect of over 65% in size. Note: potency is the fitted concentration of half-maximal effect. In a few lines: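 Compounds were tested on CYP2C19 activity via proluciferin conversion to luciferin. The 37C, 1 h reaction followed NADPH addition; detection reagent stopped it.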
Cytochrome P450 2C19 (Homo sapiens), sequence (P33261 whole entry, looked up): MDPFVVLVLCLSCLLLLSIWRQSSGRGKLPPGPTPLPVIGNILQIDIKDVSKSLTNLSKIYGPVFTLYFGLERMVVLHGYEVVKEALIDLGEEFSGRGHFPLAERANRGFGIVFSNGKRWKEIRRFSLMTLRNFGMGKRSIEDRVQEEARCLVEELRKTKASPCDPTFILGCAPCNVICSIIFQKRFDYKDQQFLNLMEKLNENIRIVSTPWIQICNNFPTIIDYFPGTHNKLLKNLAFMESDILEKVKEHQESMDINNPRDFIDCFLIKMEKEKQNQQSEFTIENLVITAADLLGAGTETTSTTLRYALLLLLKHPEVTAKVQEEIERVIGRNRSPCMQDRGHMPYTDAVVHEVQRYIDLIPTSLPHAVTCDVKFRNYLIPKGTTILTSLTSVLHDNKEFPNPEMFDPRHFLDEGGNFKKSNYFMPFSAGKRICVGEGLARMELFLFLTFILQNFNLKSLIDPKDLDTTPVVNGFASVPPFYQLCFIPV

Assay [13] deals with Cytochrome P450 1A2 (Homo sapiens) (UniProt P05177). Put plainly: Cytochrome P450 Family 1 Subfamily A Member 2 (CYP1A2) small molecule antagonists: luciferase reporter qHTS assay (AID 1671199). Note: nearly all actives have a fitted effect of over 50% in size. Note: potency is the fitted concentration of half-maximal effect. The procedure, abridged: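 P450-Glo CYP1A2 enzyme–proluciferin substrate mix with compound 10 min at room temperature, then NADPH regeneration 1 h at room temperature. Luciferin detection reagent added, luminescence read after 20 min; furafylline positive control.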
Cytochrome P450 1A2 (Homo sapiens), sequence (P05177 whole entry, looked up): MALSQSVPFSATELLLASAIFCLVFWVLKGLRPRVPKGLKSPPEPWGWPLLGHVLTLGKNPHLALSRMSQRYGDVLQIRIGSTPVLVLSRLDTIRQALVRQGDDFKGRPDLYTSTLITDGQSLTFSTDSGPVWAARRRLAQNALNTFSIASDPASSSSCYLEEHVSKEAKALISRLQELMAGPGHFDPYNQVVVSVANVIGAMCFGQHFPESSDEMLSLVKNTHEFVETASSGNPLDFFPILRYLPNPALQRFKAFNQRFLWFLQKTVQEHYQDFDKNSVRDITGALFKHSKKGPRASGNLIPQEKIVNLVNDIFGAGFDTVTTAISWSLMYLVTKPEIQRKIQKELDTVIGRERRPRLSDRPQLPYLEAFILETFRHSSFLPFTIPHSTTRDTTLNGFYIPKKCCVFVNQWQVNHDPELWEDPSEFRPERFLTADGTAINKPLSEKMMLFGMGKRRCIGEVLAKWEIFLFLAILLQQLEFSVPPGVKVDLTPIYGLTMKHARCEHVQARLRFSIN

Assay [14] concerns the target Voltage-gated inwardly rectifying potassium channel KCNH2 (Homo sapiens) (UniProt Q12809). Put plainly: Human Ether-a-go-go-Related Gene (hERG) channel small molecule antagonists: fluorescence cell-based qHTS assay (AID 1671200). Note: nearly all actives have a fitted effect of over 50% in size. Note: potency is the fitted concentration of half-maximal effect. In a few lines:
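Channel function was assessed by thallium flux. Cells seeded the previous day and kept at 37 C took up FluxOR II dye over 1 h in the dark at room temperature, then sat another 10 min before stimulation.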

Assay [15] deals with Cytochrome P450 2C9 (Homo sapiens) (UniProt P11712). Put plainly: Cytochrome P450 Family 2 Subfamily C Member 9 (CYP2C9) small molecule antagonists: luciferase reporter qHTS assay (AID 1671198). Note: nearly all actives have a fitted effect of over 50% in size. Note: potency is the fitted concentration of half-maximal effect. The procedure, abridged:
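P450-Glo proluciferin substrate with CYP2C9 enzyme; 10 min RT preincubation, then NADPH regeneration 1 h at 37C; luciferin detection reagent 20 min RT, luminescence in relative luminescence units.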

The target of assay [16] is Cytochrome P450 3A4 (Homo sapiens) (UniProt P08684). Kind of assay: Cytochrome P450 Family 3 Subfamily A Member 4 (CYP3A4) small molecule antagonists: luciferase reporter qHTS assay (AID 1671201). In a few lines:
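Compounds in DMSO were pin-transferred onto CYP3A4 enzyme-substrate mix and held 10 min at room temperature. NADPH regenerating solution started the reaction for 1 h; luciferin detection reagent stopped it, and luminescence was read after 20 min.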

Several values for one entry are separate records, joined by “and”; a condition that tells them apart may be missing. Equal entries are not always repeated. Inconclusive results are not listed. A structure can be active in one record and inactive in another. Activity calls are given as the source filed them. Unless noted, calls come from the whole dose curve; as a rule, active = well fitted curve in the direction sought with a large enough effect in the repeat runs; inconclusive = weak or mixed curves; inactive = no such curve, though single readings can be large; an effect the other way counts as inactive or inconclusive.

Cytochrome P450 2C9 (Homo sapiens), sequence (P11712 whole entry, looked up): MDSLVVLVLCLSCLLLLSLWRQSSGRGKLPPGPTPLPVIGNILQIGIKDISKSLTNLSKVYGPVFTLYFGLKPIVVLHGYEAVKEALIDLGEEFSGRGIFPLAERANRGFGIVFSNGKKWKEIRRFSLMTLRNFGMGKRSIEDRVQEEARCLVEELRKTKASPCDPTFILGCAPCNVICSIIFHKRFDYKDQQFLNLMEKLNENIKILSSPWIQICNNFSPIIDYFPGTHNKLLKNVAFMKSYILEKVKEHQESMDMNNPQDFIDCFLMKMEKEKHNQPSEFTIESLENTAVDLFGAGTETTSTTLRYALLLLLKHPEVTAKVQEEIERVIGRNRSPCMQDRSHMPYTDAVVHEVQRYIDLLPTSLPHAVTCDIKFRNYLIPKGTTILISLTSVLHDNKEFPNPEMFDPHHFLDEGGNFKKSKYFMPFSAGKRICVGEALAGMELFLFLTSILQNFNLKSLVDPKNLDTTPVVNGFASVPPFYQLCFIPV
Voltage-gated inwardly rectifying potassium channel KCNH2 (Homo sapiens), sequence (Q12809 whole entry, looked up): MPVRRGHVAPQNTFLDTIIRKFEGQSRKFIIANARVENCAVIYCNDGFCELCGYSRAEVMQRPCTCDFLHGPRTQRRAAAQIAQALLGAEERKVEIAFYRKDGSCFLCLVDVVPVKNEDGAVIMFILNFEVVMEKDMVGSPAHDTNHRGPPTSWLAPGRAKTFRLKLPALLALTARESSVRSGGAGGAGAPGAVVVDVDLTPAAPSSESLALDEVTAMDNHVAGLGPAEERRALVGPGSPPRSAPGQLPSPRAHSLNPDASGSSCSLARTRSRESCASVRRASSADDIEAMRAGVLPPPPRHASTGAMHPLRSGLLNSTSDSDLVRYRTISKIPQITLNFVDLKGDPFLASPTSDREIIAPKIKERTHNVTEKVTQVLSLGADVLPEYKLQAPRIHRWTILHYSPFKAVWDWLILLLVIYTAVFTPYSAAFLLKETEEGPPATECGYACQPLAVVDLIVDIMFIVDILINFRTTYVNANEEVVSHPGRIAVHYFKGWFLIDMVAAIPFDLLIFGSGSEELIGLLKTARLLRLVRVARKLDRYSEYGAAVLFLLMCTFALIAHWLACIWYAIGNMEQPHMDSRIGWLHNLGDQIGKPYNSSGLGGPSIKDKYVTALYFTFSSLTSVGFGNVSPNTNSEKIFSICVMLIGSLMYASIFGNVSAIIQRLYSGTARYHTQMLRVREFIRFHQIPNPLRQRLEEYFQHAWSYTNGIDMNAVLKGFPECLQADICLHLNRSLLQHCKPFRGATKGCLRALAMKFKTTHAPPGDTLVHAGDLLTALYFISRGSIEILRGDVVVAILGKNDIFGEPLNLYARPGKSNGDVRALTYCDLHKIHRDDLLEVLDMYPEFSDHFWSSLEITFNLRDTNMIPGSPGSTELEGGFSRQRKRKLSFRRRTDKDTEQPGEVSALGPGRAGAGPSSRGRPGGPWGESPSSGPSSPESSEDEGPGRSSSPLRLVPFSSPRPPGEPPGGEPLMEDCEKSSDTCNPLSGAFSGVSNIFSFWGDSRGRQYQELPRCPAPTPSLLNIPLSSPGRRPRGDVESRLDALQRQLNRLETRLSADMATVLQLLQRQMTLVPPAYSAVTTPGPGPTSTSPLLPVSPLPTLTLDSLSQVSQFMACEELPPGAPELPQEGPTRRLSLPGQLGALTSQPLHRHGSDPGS
Cytochrome P450 3A4 (Homo sapiens), sequence (P08684 whole entry, looked up): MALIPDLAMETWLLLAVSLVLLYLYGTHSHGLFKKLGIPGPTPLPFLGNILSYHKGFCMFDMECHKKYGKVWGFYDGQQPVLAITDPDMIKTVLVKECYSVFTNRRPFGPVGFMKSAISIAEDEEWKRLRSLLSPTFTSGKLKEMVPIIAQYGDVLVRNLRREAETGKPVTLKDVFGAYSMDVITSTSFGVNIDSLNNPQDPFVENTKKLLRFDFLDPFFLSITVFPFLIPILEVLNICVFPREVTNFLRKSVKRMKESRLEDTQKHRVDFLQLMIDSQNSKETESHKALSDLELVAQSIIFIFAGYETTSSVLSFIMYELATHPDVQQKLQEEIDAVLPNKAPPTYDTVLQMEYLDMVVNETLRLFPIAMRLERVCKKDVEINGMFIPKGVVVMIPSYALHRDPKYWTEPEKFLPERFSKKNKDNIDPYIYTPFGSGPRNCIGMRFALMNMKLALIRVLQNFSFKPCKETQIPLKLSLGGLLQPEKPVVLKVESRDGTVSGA
Acetylcholinesterase (Homo sapiens), sequence (P22303 whole entry, looked up): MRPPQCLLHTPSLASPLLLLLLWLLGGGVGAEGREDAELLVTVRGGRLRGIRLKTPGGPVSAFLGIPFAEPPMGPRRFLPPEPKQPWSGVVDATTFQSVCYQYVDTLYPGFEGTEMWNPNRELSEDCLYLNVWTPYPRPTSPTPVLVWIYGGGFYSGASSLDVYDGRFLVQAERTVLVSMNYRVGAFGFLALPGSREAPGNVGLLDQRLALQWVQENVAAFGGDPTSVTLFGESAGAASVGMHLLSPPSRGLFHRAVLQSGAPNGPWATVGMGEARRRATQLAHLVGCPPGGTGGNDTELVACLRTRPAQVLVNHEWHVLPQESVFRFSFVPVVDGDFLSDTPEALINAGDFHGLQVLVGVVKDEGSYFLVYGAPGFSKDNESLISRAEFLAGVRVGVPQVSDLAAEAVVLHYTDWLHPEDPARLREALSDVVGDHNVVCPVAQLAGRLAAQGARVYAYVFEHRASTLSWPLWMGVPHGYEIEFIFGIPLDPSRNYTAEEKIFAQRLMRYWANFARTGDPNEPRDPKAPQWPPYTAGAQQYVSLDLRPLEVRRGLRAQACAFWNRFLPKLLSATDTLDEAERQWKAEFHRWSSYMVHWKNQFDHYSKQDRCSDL

For the compound `Cc1cccc(N=Nc2ccc(N(C)C)cc2)c1`, the Potency entry in assay [1], in [4], in assay [7], in assay [8], in [9] and in [10] was “inactive” in each case. Besides, the Potency result in [11] and in assay [14] was “inactive” throughout. The Potency in assay [2] was 7.83 µM (active) and 2.43 µM (active); in assay [3], 62.2 µM (active) and 43.3 µM (active); in assay [5], 27.8 µM (active) and 8.63 µM (active); in assay [6] it was 221 nM (active) and 3.06 µM (active); in assay [12], 10.2 µM (active) and 17.8 µM (active); in assay [13] it was 2.28 µM (active) and 3.56 µM (active).

For the compound `Cl`, the Potency entry in assay [1], in assay [2], in [3], in assay [4], in [5] and in [14] was “inactive” in each case.

Take `CCCCOC(=O)COC(=O)c1ccccc1C(=O)OCCCC`: the Potency entry in assay [1], in assay [2], in assay [3], in assay [4], in assay [5] and in [6] was “inactive” throughout. Further, the Potency result in [7], in assay [8], in [9] and in assay [10] was “inactive” throughout. For the same compound, the Potency in assay [12] was 7.93 µM (active) and 11.2 µM (active); in [15], 6.3 µM (active) and 7.1 µM (active); in [13], 11.2 µM (active) and 20 µM (active).

As for `N#Cc1cccnc1`, the Potency result in [1], in [2], in assay [3], in assay [4], in [5] and in assay [6] was “inactive” in each case. Further, the Potency result in assay [7], in [8], in [9], in assay [10], in assay [11] and in assay [13] was “inactive” throughout. For the same compound, in assay [14], the Potency result was “inactive”. Besides, the Potency in assay [12] is 38.8 µM (active) and inactive.

`CCC(=O)Nc1ccc(Cl)c(Cl)c1`: the Potency result in assay [1], in assay [2], in [4], in [5], in [7] and in assay [8] was “inactive” in each case. Moreover, the Potency result in assay [9], in assay [10] and in [14] was “inactive” in each case. Also, the Potency in [11] was 36.3 µM (active); in assay [12], 22.9 µM (active) and 35.6 µM (active); in [15] it was 64.6 µM (active) and 63.3 µM (active); in assay [13], 5.13 µM (active) and 7.1 µM (active).

`Cc1cc(Cl)ccc1N=CN(C)C`: the Potency entry in assay [1], in assay [2], in [3], in assay [4], in assay [5] and in assay [15] was “inactive” throughout. For the same compound, the Potency entry in [14] is “inactive”. In addition, the Potency was 35.6 µM (active) in assay [11]; 79.6 µM (active) and inactive in assay [12]; 22.4 µM (active) and 28.3 µM (active) in assay [13].

With `CCCCCCCCCc1ccc(O)cc1`, the Potency in [1] is 61.1 µM (active); in assay [2], 61.8 µM (active) and 27.3 µM (active); in assay [3] it was 61.8 µM (active) and 54.5 µM (active); in assay [5], 43.3 µM (active); in assay [6], 61.8 µM (active) and 61.1 µM (active); in assay [12], 6.39 µM (active) and 10 µM (active). In addition, the Potency is 20.2 µM (active) and 31.7 µM (active) in assay [15]; “inactive and 39.9 µM (active)” in [13]. The Potency result in assay [7], in assay [9], in assay [10], in [11] and in assay [14] was “inactive” in each case.

For `CCOP(=S)(OCC)SCn1c(=O)oc2cc(Cl)ccc21`, the Potency entry in assay [1], in assay [2], in assay [4], in assay [5], in assay [8] and in assay [9] was “inactive” throughout. In addition, the Potency in [3] is 73.6 µM (active); in [6] it was 32.9 µM (active) and 34.4 µM (active); in assay [10], 8.55 µM (active) and 3.99 µM (active); in [11], 13.5 µM (active) and 25.2 µM (active); in assay [12] it was 76.2 nM (active) and 89.4 nM (active); in assay [15], 1.08 µM (active) and 1.12 µM (active). Further, the Potency in assay [13] was 2.7 µM (active) and 3.99 µM (active); in assay [14], 23.5 µM (active); in [16], 241 nM (active) and 317 nM (active).

In the case of `N#Cc1c(Cl)c(Cl)c(Cl)c(C#N)c1Cl`, the Potency in assay [1] was 12.6 µM (active) and 13.7 µM (active); in [3], 1.07 µM (active) and 1.72 µM (active); in [5] it was 23.9 µM (active) and 54.5 µM (active); in [6], 950 nM (active) and 1.93 µM (active); in assay [7] it was 15.6 µM (active) and 17.8 µM (active); in assay [11], 34.9 µM (active) and inactive. The Potency was 17.5 µM (active) and 22.4 µM (active) in assay [12]; 5.53 µM (active) and 5.64 µM (active) in assay [15]; 984 nM (active) and 1 µM (active) in assay [13]; 984 nM (active) and 1.26 µM (active) in [16]. In addition, the Potency entry in assay [2], in assay [8], in assay [10] and in assay [14] was “inactive” throughout.

Turning to `COc1ccc(O)c(C(C)(C)C)c1`, the Potency result in [1], in [2], in [3], in [4], in [5] and in assay [6] was “inactive” each time. The Potency result in assay [7], in assay [8], in assay [9], in assay [10] and in assay [14] was “inactive” throughout. For the same compound, the Potency was 7.99 µM (active) and 5.64 µM (active) in assay [12]; 25.3 µM (active) and 31.7 µM (active) in assay [15]; 39.9 µM (active) in [13].
